Rows were chosen to be rich in hits. Some 2.3% of all compounds tested hit in one or more screens of this group.
FUS suppressor: rescues growth of FUS-expressing yeast. Potency, µM (doses to about 76.6 µM), usual class: activators. 0.24% of 390,000 active. S. cerevisiae FUS-expressing, growth rescue, OD600, 24 h;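 also: potency is read from the fitted curve at half-maximal effect; plate controls were DMSO vehicle for no effect and reference control for full effect; nearly all actives have a fitted effect of over 55% in size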
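Absorbance at 600 nm, taken 24hr after compound addition, measured rescue of FUS-yeast growth at 30C. Induction used 2% galactose with seeding at OD 0.005. Controls: CP55940 from 92uM final, DMSO only.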
ELG1 DNA repair: ELG1-dependent DNA repair inhibition | HEK293T ELG1-luciferase reporter, luminescence, 16 h; DNA damage induced by 5-fluorouridine | Potency, µM (top dose mostly 46.1 µM), for inactives: at the top dose activity change, negative = inhibition, hits mostly inhibitors | 2.3% of 330,000 active; also: potency is read from the fitted curve at half-maximal effect; % is scaled to controls: 0 for no effect and ±100 for the full control effect; nearly all actives have a fitted effect of over 55% in size
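HEK293T cells expressing luciferase-tagged ELG1 (2,000/well) received 5-Fluorouridine plus compound or DMSO for 16 hr at 37 °C. Luciferase was read by ONE-Glo luminescence after 30 min at room temperature.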
Giardia kill: kills Giardia lamblia; Giardia lamblia trophozoite viability; activity change, % at 7.66 µM, hits read low; 0.15% of 340,000 active; in the data active = activity change below about -80%; inconclusive = between about -30% and that limit;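 also: parasites exposed to compound for two days anaerobically before the ATP read; % is scaled to controls: 0 for no effect and ±100 for the full control effect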
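ATP-content bioluminescence gauges trophozoite survival. Cells (100/well) receive compound and incubate anaerobically for 48 hrs at 37 deg C; detection reagent follows for 15-30 min at room temperature.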
TRPV1 potentiator: enhances activation of the human vanilloid receptor TRPV1 | Q8NER1 | TRPV1-expressing cells, Fluo-8 calcium influx, capsaicin EC20 potentiation | potentiation, % at 8.33 µM | 0.02% of 320,000 active; in the data active = potentiation above about 80%; inconclusive = between about 30% and that limit; also: 0% is about no effect
Target sequence (Q8NER1 whole entry, looked up): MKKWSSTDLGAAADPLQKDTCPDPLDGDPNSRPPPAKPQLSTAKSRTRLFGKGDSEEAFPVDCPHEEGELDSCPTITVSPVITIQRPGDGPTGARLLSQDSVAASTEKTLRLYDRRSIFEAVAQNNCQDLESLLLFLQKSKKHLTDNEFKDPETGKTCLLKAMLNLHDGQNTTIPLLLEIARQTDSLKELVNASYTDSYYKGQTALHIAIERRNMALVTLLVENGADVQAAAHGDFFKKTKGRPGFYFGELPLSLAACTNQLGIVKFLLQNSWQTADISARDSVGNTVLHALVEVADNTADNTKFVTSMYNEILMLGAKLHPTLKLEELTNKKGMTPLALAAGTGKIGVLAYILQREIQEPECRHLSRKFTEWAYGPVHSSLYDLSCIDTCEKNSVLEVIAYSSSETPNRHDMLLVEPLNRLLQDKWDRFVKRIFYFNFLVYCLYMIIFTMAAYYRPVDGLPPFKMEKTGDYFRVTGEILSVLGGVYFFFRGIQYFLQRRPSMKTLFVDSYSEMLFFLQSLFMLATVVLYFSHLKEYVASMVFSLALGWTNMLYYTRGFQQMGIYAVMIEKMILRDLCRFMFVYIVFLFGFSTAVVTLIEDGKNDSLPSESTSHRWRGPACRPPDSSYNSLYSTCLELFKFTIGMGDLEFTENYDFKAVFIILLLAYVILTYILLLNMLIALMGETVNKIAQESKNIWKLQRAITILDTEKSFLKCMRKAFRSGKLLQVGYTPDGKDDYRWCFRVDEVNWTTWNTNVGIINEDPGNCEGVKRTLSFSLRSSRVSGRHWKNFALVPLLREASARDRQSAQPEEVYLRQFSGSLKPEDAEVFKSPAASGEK
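TRPV1-expressing cells were cultured overnight at 35.5C and loaded with Fluo-8 calcium dye for 40 to 90 min at room temperature. After a 10 s baseline, compound was added and calcium influx was read kinetically for 3 min (ex 480/em 520 nm).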
TRPV1 ag: activates the human vanilloid receptor TRPV1 | 0.19% of 320,000 active | TRPV1-expressing cells, Fluo-8 calcium influx, agonist mode | AID 540275 | Q8NER1 | activation, % at 8.33 µM; in the data active = activation above about 80%; inconclusive = between about 30% and that limit; also: 0% is about no effect
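Cells expressing TRPV1 were dye-loaded with Fluo-8 and read kinetically: 10 s baseline, 3 min after compound (agonist portion), then 2 min after EC20 capsaicin (allosteric enhancer portion). Calcium-bound dye fluorescence at 480/520 nm.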
* = called active by the depositor; i = inactive; ? = inconclusive; nt = no result shown. Unless noted, calls follow the shape of the dose curve; as a rule, active = well fitted curve in the direction sought with a large enough effect; inconclusive = small, poorly fitted or top-dose-only effect, or another doubt; inactive = no such curve, though single readings can be large; an effect the other way counts as inactive or inconclusive.

SMILES | FUS suppressor | ELG1 DNA repair | Giardia kill | TRPV1 potentiator | TRPV1 ag
CCCOCc1ccc(O)c2ncccc12 | i | 7.3µM* | -3.3 | 6.3 | 0.0
CCOc1ccccc1NC(=O)c1nc(SC(C)C)ncc1Cl | i | nt | nt | nt | nt
CCN(CC)C(=O)Cn1ncc2c([nH]c3ccc(C)cc32)c1=O | i | nt | nt | nt | nt
O=C(Nc1ccc(N2CCN(C(=O)c3ccco3)CC2)cc1)c1ccccc1 | i | ? | -29.7 | 2.8 | 1.2
Cc1ccc(C(=O)NCC(c2ccc3c(c2)OCO3)N2CCOCC2)cc1 (stereo not drawn) | i | nt | nt | nt | nt
COc1cccc(NC(=O)c2nn(-c3ccc(C)cc3)c(=O)n(C)c2=O)c1 | i | nt | nt | nt | nt
O=C(CCn1c(=O)c2cccn2c2cccnc21)N1CCN(c2cccc(C(F)(F)F)c2)CC1 | i | nt | nt | nt | nt
CCOC(=O)c1ccccc1NC(=O)CN(c1cccc(C)c1C)S(=O)(=O)c1ccccc1 | i | nt | nt | nt | nt
C[C@H](CO)N1C[C@H](C)[C@@H](CN(C)S(=O)(=O)c2ccc(F)cc2)Oc2ccc(NC(=O)Nc3ccccc3)cc2C1=O | ? | 23.1µM* | 22.0 | nt | nt
Cc1ccc2oc3c(c(=O)c2c1)C(c1ccccc1F)N(CCCN1CCOCC1)C3=O (stereo not drawn) | i | nt | nt | nt | nt
O=C(c1ccc(CS(=O)Cc2ccccc2Cl)o1)N1CCN(c2ccccn2)CC1 (stereo not drawn) | i | 20.6µM* | -6.0 | 22.0 | 2.7
COCCCNc1c2c3c(cccc3[nH]c1=O)C(=O)c1ccccc1-2 | ? | 11.6µM* | -16.5 | 9.2 | 2.0
N#Cc1ccccc1OCC(=O)Nc1cccc(S(=O)(=O)N2CCCCCC2)c1 | nt | 18.3µM* | -12.5 | -3.0 | 4.3
COc1ccc(-c2cn3c(n2)sc2cc(C(=O)NCc4cccc(F)c4)ccc23)cc1 | i | nt | nt | nt | nt
COc1cc(OC)cc(C(=O)NC2CCN(CC(=O)Nc3cccc4ccccc34)CC2)c1 | i | 11.6µM* | -4.5 | 13.9 | 1.9
Cn1c(=O)n(Cc2ccccc2)c(=O)c2c1nc1n2CCCN1Cc1ccccc1 | i | -0.6% | -6.9 | 8.8 | 1.2
CC(=O)c1c(C)[nH]c(C(=O)Nc2nc(-c3ccc(Cl)cc3)cs2)c1C | nt | ? | -5.0 | -0.2 | -7.0
Cc1ccc2oc(C(=O)Nc3nnc(CC(C)C)s3)cc(=O)c2c1 | i | nt | nt | nt | nt
O=C(NCc1ccco1)C1CCN(c2nc3ccccc3n2Cc2ccc(F)cc2)CC1 | i | 18.4µM* | 14.8 | -4.4 | ?
COCCOC(=O)C1=C(C)NC(C)=C(C(=O)OC(C)C)C1c1cccc([N+](=O)[O-])c1 (stereo not drawn) | i | 11.6µM* | 0.4 | -9.8 | 4.9
CCOc1cc(N2CCOCC2)c(OCC)cc1NC(=O)COC(=O)c1ccccc1C | i | ? | -17.0 | -4.9 | 0.2
O=C(NCCc1ccccc1)c1ccc2c(c1)N(Cc1ccccc1)C(=O)c1ccccc1S2=O (stereo not drawn) | i | nt | nt | nt | nt
COc1cccc(CN(C)C(=O)Cc2c[nH]c3ccccc23)c1 | i | 16.9% | -8.6 | 8.9 | 6.3
O=c1[nH]c(C2CCN(S(=O)(=O)Cc3ccccc3)CC2)nc2c1nnn2Cc1ccccc1Cl | i | 25.9µM* | 1.5 | 1.8 | 3.0
Cc1ccccc1Cn1nc(C)c(NC(=O)c2sc3ccccc3c2Cl)c1C | i | 25.9µM* | -0.2 | 23.0 | -2.5
SMILES | FUS suppressor | ELG1 DNA repair | Giardia kill | TRPV1 potentiator | TRPV1 ag
O=C(CNc1cccc(S(=O)(=O)N2CCCC2)c1)Nc1cccc(C(F)(F)F)c1 | nt | 9.2µM* | 2.6 | nt | nt
O=C(O)C1CCN(C(=O)c2ccccc2N2C(=O)[C@@H]3Cc4c([nH]c5ccccc45)C(c4cccc(Cl)c4)N3C2=O)CC1 (stereo partly drawn) | 12.6µM* | 3.4% | 10.2 | -0.9 | 1.3
COc1ccc(-[n+]2c(C)cc(/C=C3\Sc4ccccc4N3C)cc2C)cc1 | i | 18.3µM* | -1.0 | ? | ?
O=C(/C=C/c1cn(-c2ccccc2)nc1-c1ccc2c(c1)OCCO2)NCCO | i | ? | -15.3 | -5.1 | ?
COc1ccc(Br)cc1/C=N/n1c(-c2ccccc2)n[nH]c1=S | i | 7.6% | -4.2 | 80.3* | -6.4
Cc1ccc(NC2CCCN(C(=O)CN3C(=O)c4ccccc4C3=O)C2)cc1C (stereo not drawn) | i | -0.2% | -5.7 | 4.8 | ?
COc1ccc(C2=CC(c3ccc(F)cc3)n3ncc(C(=O)Nc4ccc(C)cc4)c3N2)cc1 (stereo not drawn) | i | nt | nt | nt | nt
COc1ccc(N(CC(=O)NCCSCc2ccc(C)cc2)S(=O)(=O)c2ccccc2)cc1 | i | ? | 19.4 | -0.3 | -1.1
COc1ccc(-c2cnc(N)nc2-c2ccc(OC)cc2O)cc1 | i | 23.1µM* | -2.2 | -8.9 | 18.1
O=C(NNC(=S)NC(=O)c1ccco1)c1ccc(NC(=O)c2ccccc2)cc1 | i | 14.6µM* | -10.6 | 18.8 | -4.4
COc1ccc(C2=Nc3ccccc3N(C(=O)c3ccc(C(F)(F)F)cc3)C2C(=O)NCc2ccccc2)cc1 (stereo not drawn) | 22.4µM* | nt | nt | nt | nt
COC(=O)[C@@]1(Cc2ccccc2)[C@@H]2C(=CC(=O)[C@H]2CC(=O)C(=O)N(C)C)CN1C(=O)c1ccccc1 | i | 7.31µM* | -6.6 | 15.0 | 9.0
O=C(c1ccc(Cl)c([N+](=O)[O-])c1)N1CCN(c2ccccn2)CC1 | nt | -18.6% | ? | -11.3 | 10.8
O=C(N/N=C/c1ccc(N2CCOCC2)cc1)c1ccccc1OCCOc1ccccc1 | i | 16.4µM* | -14.0 | 4.1 | 1.8
CCOc1ccccc1CN1CCc2nc(N3CCN(C)CC3)ncc2C1 | i | nt | nt | nt | nt
Fc1ccc(CNc2ccc(N3CCN(Cc4ccccc4)CC3)cc2)cc1 | i | 7.3µM* | 12.2 | -0.1 | 1.5
O=[N+]([O-])c1ccc(NN=Cc2ccccc2O)nc1 | i | nt | 18.4 | nt | nt
CN(C)c1ccc(/C=C/C(=O)c2cccnc2)cc1 | i | -3.4% | 20.4 | -3.5 | 84.9*
O=C(NC1CC1)c1ccc2nc(-c3ccco3)c(-c3ccco3)nc2c1 | nt | nt | -17.7 | nt | nt
C=CCn1c(SCc2c(C)noc2C)nc2sc3c(c2c1=O)CCCCC3 | i | ? | -2.6 | -3.3 | 9.5
Cn1c(=O)c2c(nc(NCc3ccccc3)n2Cc2ccc(Cl)c(Cl)c2)n(C)c1=O | i | nt | nt | nt | nt
CCOc1ccc(N(C(=O)c2ccc(OC)cc2)S(=O)(=O)c2ccc3c(c2)n(C)c(=O)n3C)cc1 | i | nt | nt | nt | nt

Bioassay records (PubChem)
